V-ATPase pHluor: regulators of yeast V-ATPase proton pumping, primary screen, pHLuorin cytosolic pH fluorescence; response, % at 10 µM; AID 504577, 2011; 0.37% of 350,000 active; S. cerevisiae; in the data active means response mostly above about 7.3%, no sharp cut-off; inactive means mostly below about 5.4%; further: actives read high
KLK7 zymogen act: proKLK7 zymogen activators, primary screen, biochemical, fluorescence intensity; Kallikrein-7 (Homo sapiens), P49862; purified proKLK7, EDANS-DABCYL substrate fluorescence; 100% is mature enzyme control, 0% vehicle; activation, % at 7 µM; 0.9% of 370,000 active;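 active means activation above the mean of all tested compounds plus 3 SD, computed per campaign excluding outliers beyond control limits, cut at about 13% in these data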
Target sequence (P49862 whole entry, looked up): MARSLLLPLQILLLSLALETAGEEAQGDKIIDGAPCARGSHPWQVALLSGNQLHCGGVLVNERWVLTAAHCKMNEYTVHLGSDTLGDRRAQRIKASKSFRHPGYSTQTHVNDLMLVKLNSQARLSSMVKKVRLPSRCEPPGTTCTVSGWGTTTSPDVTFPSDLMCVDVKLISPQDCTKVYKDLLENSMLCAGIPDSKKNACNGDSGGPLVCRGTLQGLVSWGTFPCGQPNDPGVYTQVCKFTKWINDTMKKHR
ADAM17 inh: ADAM17 inhibitors, primary screen, biochemical, QFRET; 0.83% of 370,000 active; AID 720648, 2013; recombinant ADAM17, EDANS/DABCYL FRET peptide cleavage; inhibition, % at 6.95 µM; Disintegrin and metalloproteinase domain-containing protein 17 (Homo sapiens), P78536;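 active means inhibition above the mean of compounds lying between control limits plus 3 SD, set per campaign, cut at about 8.5% in these data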;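 further: 0% = DMSO-only wells as the low control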
ADAM10 inh: human ADAM10 inhibitors, primary screen, biochemical, QFRET, HTS. 0.62% of 370,000 active. recombinant ADAM10, EDANS/DABCYL FRET peptide cleavage, 3 h. inhibition, % at 7 µM. AID 720582, 2013;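 active means inhibition above a per-campaign cutoff equal to the mean of compounds falling between control-based bounds plus 3 SD, cut at about 20% in these data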;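 further: 0% = DMSO wells while the 100% control is not disclosed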
ADAM10 counter: ADAM10 inhibitors, counter-screen for ADAM17 exosite inhibitor project, biochemical, FRET, human ADAM10. AID 743256, 2014. inhibition, % at 6.95 µM. 47% of 2,900 active. shares compounds with ADAM17 inh. recombinant ADAM10, EDANS/DABCYL FRET peptide cleavage, 3 h;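 active means mean inhibition over the triplicate runs exceeds the activity threshold set in the earlier primary screen, cut at about 20% in these data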;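 further: 0% = DMSO wells and 100% = marimastat wells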
ADAM17 confirm: ADAM17 inhibitors, hit retest, confirmation, biochemical, QFRET peptide cleavage; recombinant ADAM17, EDANS/DABCYL QFRET peptide cleavage; AID 743257, 2014; 65% of 2,900 active; shares compounds with ADAM17 inh; inhibition, % at 6.95 µM;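 active means mean inhibition across replicates above the hit cutoff set in the primary screen, cut at about 8.5% in these data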;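 further: 0% = DMSO wells and 100% = marimastat wells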
Starred values were filed as active, the others as inactive. Rows were chosen to be rich in hits. Some 2.3% of all compounds tested hit in one or more screens of this group.

How did c1cc(-c2nnc3n2N=C(c2ccc4c(c2)OCO4)CS3)ccn1 do in these assays?
KLK7 zymogen act: 0; ADAM17 inh: -2; ADAM10 inh: -13

Results for O=C(CN1CCN(Cc2ccccc2)CC1)Nc1cccc(S(=O)(=O)N2CCCCCC2)c1 ?
V-ATPase pHluor: -1; KLK7 zymogen act: 0; ADAM17 inh: 8.9*; ADAM10 inh: 14; ADAM10 counter: 22*; ADAM17 confirm: 11*

Results for COc1ccc(OCc2nn3c(-c4ccccc4)nnc3s2)cc1 ?
KLK7 zymogen act: 0; ADAM17 inh: -2; ADAM10 inh: -8

What do the screens show for `CCCc1ccc(C(O)c2ncc(-c3ccccc3F)[nH]2)cc1` (stereo not given)?
KLK7 zymogen act: 0; ADAM17 inh: 9.2*; ADAM10 inh: 16; ADAM10 counter: 9; ADAM17 confirm: 5

How did CCOc1ccc(NC(=O)COC(=O)c2cc(S(=O)(=O)N3CCCC3)ccc2C)cc1 do in these assays?
V-ATPase pHluor: -3; KLK7 zymogen act: 0; ADAM17 inh: 9.4*; ADAM10 inh: 5; ADAM10 counter: 16; ADAM17 confirm: 7

How did COc1ccc2[nH]c3c(c2c1)CCN1C(=O)C(CC(=O)NCc2ccco2)C[C@H](C(=O)N2CCCCC2)[C@@]31C (stereo not given in full) do in these assays?
V-ATPase pHluor: 0; KLK7 zymogen act: 0; ADAM17 inh: -5; ADAM10 inh: -5

What do the screens show for `Cc1ccc(O)c(Cc2cc(C)cc(Cc3cc(C)ccc3O)c2O)c1`?
KLK7 zymogen act: 1; ADAM17 inh: 9.4*; ADAM10 inh: 11; ADAM10 counter: 30*; ADAM17 confirm: 14*

How did O=C(COC(=O)c1ccc(Br)o1)Nc1cccc(S(=O)(=O)N2CCCCCC2)c1 do in these assays?
V-ATPase pHluor: 0; KLK7 zymogen act: 0; ADAM17 inh: 9.8*; ADAM10 inh: 12; ADAM10 counter: 26*; ADAM17 confirm: 15*

What do the screens show for `COC(=O)C1=C(C)N(C)C(=NCc2ccc3c(c2)OCO3)NC1c1cccc(Cl)c1` (stereo not given)?
KLK7 zymogen act: 0; ADAM17 inh: -2; ADAM10 inh: 0

Results for N#Cc1c(-c2ccccc2F)cc(-c2cccnc2)nc1N ?
V-ATPase pHluor: 0; KLK7 zymogen act: 9; ADAM17 inh: inactive; ADAM10 inh: inactive

How did CC(=O)c1cccc(-c2ccnc3c2CC(C(=O)Nc2cccc(C(F)(F)F)c2)O3)c1 (stereo not given) do in these assays?
KLK7 zymogen act: 0; ADAM17 inh: 8.9*; ADAM10 inh: 5; ADAM10 counter: 14; ADAM17 confirm: 9

How did CCC(C)N(C(=O)CNc1nnnn1-c1ccccc1)C(C)CC (stereo not given) do in these assays?
KLK7 zymogen act: 0; ADAM17 inh: 0; ADAM10 inh: -2

How did CN(C)c1ccc(NC(=O)c2ccc(COc3cccc(Cl)c3)o2)cc1 do in these assays?
V-ATPase pHluor: 2; KLK7 zymogen act: 0; ADAM17 inh: 10*; ADAM10 inh: 17; ADAM10 counter: 18; ADAM17 confirm: 12*

Results for CC1=C(C(=O)N(C)C)CC(CC(=O)NCCCCc2ccccc2)C(=O)N1Cc1ccc(C(C)(C)C)cc1 (stereo not given) ?
V-ATPase pHluor: 1; KLK7 zymogen act: 0; ADAM17 inh: 11*; ADAM10 inh: -2; ADAM10 counter: 26*; ADAM17 confirm: 12*

What do the screens show for `Clc1ccccc1N1CCN(C2=Nc3ccccc3Sc3ccccc32)CC1`?
KLK7 zymogen act: -1; ADAM17 inh: -1; ADAM10 inh: 1

From PubChem
